How the values were obtained:
Assay type in all cases: functional
[1] = target: Solute carrier family 2, facilitated glucose transporter member 1 (Homo sapiens) (UniProt P11166); assay: ST_JUDE_LEISH: Cytotoxicity at 2uM final concentration against transgenic Leishmania Mexicana promastigotes LmGLUT1 that are glucose transport deficient and complemented with the human glucose transporter GLUT1. Activity is measured by DNA content using SYBR green in vitro
[2] = target: Hexose transporter 1 (Plasmodium falciparum) (UniProt O97467); assay: ST_JUDE_LEISH: Cytotoxicity at 2uM final concentration against transgenic Leishmania Mexicana promastigotes LmPfHT that are glucose transport deficient and complemented with the Plasmodium falciparum hexose transporter. Activity is measured by DNA content using SYBR green in vitro
[3] = target: Glucose transporter (Leishmania mexicana) (UniProt O61059); assay: ST_JUDE_LEISH: Cytotoxicity at 2uM final concentration against transgenic Leishmania Mexicana promastigotes LmGT2 that are glucose transport deficient and complemented with the L. Mexicana glucose transporter 2. Activity is measured by DNA content using SYBR green in vitro

Solute carrier family 2, facilitated glucose transporter member 1 (Homo sapiens), sequence (P11166 whole entry): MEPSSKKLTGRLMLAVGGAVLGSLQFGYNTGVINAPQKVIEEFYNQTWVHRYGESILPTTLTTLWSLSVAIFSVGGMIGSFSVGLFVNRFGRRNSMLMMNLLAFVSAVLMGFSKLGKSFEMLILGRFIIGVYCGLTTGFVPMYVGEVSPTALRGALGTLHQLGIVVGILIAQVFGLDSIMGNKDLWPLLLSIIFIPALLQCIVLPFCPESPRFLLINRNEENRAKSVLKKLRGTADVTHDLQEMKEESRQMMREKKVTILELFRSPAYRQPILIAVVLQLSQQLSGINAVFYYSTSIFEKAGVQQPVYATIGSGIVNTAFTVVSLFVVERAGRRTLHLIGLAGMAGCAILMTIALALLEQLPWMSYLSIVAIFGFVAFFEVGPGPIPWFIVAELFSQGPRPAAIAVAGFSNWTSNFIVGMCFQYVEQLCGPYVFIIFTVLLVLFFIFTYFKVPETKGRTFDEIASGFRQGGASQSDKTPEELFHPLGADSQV

| SMILES | inhibition [1] [%] | inhibition [2] [%] | inhibition [3] [%] |
| --- | --- | --- | --- |
| COc1ccc2c(=NN=Cc3c(OC)ccc4ccccc34)cc(C)[nH]c2c1 | 2.05 | 2.99 | 4.08 |
| Cn1cc(C2CCN(CCCCNC(=O)c3ccc(-c4ccc(C(F)(F)F)cc4)c(CO)c3)CC2)c2ccccc21 | 4.11 | 3.1 | 2.35 |
| C[C@H](Nc1nc(C(Oc2ccccc2)c2ccccc2)nc2[nH]ncc12)c1ccccc1 (some centres not stated) | 3.69 | 1.72 | 0.54 |
| O=C(Nc1cccc(-c2ccc(CN3CCNCC3)cc2)c1)c1cccc(Cl)c1 | -0.47 | -1.87 | -2.68 |
